Where “and” joins values, the source holds several entries; their conditions need not be identical. Equal values may be shown once. The whole screen tested about 5,500 compounds, of which about 2,000 (36%) were called active. Roughly 18% stayed inconclusive and do not appear here. Cut-off read from the data, not from the text of the source: active = normalized growth mostly below about 0.91 (no sharp cut-off); inconclusive = no clear call, values can overlap the other calls; inactive = mostly above about 0.92. Some of the results follow.
Experiment: chemical genetic growth profiling, strain panel (AID 1159580);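 note: tested at 20 µM; growth read once vehicle control cultures reached saturation at 30 °C; 1 = growth at the plate median or of vehicle wells; lower values mean less growth of the strain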
Conditions: S. cerevisiae deletion strains, growth OD

Measured: normalized growth

O=C(O)c1cc2cc(Cl)ccc2[nH]1
inactive: locus YAL013W, strain DEP1, active compounds read low 1.01 | locus YAL021C, strain ccr4, active compounds read low 0.995 | locus YAL026C, strain drs2, active compounds read low 0.988 | locus YAL030W, strain snc1, active compounds read low 0.989 | locus YBL061C, strain skt5, active compounds read low 0.991 | locus YBR009C, strain hhf1, active compounds read low 0.978 | locus YBR021W, strain FUR4, active compounds read low 0.998 | locus YBR023C, strain chs3, active compounds read low 0.986 | locus YBR171W, strain sec66, active compounds read low 0.986 | locus YBR229C, strain ROT2, active compounds read low 1.01 | locus YBR231C, strain swc5, active compounds read low 0.987 | locus YBR279W, strain paf1, active compounds read low 0.995 | locus YCL011C, strain gbp2, active compounds read low 0.985 | locus YCL016C, strain dcc1, active compounds read low 0.988 | locus YCL029C, strain bik1, active compounds read low 0.983 | locus YCL061C, strain MRC1, active compounds read low 0.984 | locus YCL069W, strain vba3, active compounds read low 0.993 | locus YCR088W, strain abp1, active compounds read low 0.975 | locus YDL005C, strain med2, active compounds read low 0.987 | locus YDL035C, strain GPR1, active compounds read low 1.02 | locus YDL040C, strain nat1, active compounds read low 0.989 | locus YDL074C, strain BRE1, active compounds read low 1.05 | locus YDL101C, strain DUN1, active compounds read low 1.03 | locus YDL134C, strain PPH21, active compounds read low 1.01 | locus YDL185W, strain tfp1, active compounds read low 0.973 | locus YDL192W, strain arf1, active compounds read low 0.989 | locus YDR001C, strain nth1, active compounds read low 0.981 | locus YDR069C, strain doa4, active compounds read low 0.983 | locus YDR101C, strain arx1, active compounds read low 0.971 | locus YDR137W, strain rgp1, active compounds read low 0.999 | locus YDR150W, strain NUM1, active compounds read low 1.01 | locus YDR159W, strain sac3, active compounds read low 0.977 | locus YDR162C, strain NBP2, active compounds read low 1.05 | locus YDR195W, strain ref2 0.998 | locus YDR297W, strain sur2, active compounds read low 0.997 | locus YDR318W, strain mcm21, active compounds read low 0.984 | locus YDR334W, strain swr1, active compounds read low 0.986 | locus YDR335W, strain msn5, active compounds read low 0.988 | locus YDR388W, active compounds read low 0.98 | locus YDR392W, strain spt3, active compounds read low 0.953 | locus YDR502C, strain sam2, active compounds read low 0.998 | locus YEL003W, strain gim4, active compounds read low 1 | locus YEL037C, strain rad23, active compounds read low 0.98 | locus YEL061C, strain CIN8 (second series), active compounds read low 0.981 | locus YEL061C, strain CIN8, active compounds read low 1 | locus YER015W, strain faa2, active compounds read low 0.993 | locus YER016W, strain bim1, active compounds read low 0.984 | locus YER110C, active compounds read low 0.982 | locus YER111C, strain swi4, active compounds read low 0.98 | locus YER155C, strain BEM2 (second series), active compounds read low 0.972 | locus YER155C, strain BEM2, active compounds read low 1.01 | locus YER167W, strain BCK2, active compounds read low 1.01 | locus YFR010W, strain ubp6, active compounds read low 0.986 | locus YGL078C, strain dbp3, active compounds read low 0.979 | locus YGL086W, strain mad1, active compounds read low 0.977 | locus YGL167C, strain pmr1, active compounds read low 0.988 | locus YGL173C, strain kem1, active compounds read low 0.984 | locus YGL227W, strain vid30, active compounds read low 0.973 | locus YGL240W, strain doc1, active compounds read low 0.984 | locus YGL248W, strain PDE1, active compounds read low 1.01 | locus YGL253W, strain hxk2, active compounds read low 0.994 | locus YGR078C, strain PAC10, active compounds read low 1.03 | locus YGR135W, strain pre9, active compounds read low 0.994 | locus YGR229C, strain SMI1, active compounds read low 1.02 | locus YGR252W, strain gcn5, active compounds read low 0.928 | locus YHR013C, strain ard1, active compounds read low 0.973 | locus YHR027C, strain rpn1, active compounds read low 0.988 | locus YHR030C, strain SLT2, active compounds read low 0.997 and 0.95 | locus YHR079C, strain IRE1 (second series), active compounds read low 0.984 | locus YHR079C, strain IRE1, active compounds read low 0.932 | locus YHR094C, strain hxt1, active compounds read low 0.984 | locus YHR129C, strain ARP1, active compounds read low 1.01 | locus YHR142W, strain chs7, active compounds read low 0.984 | locus YHR200W, strain rpn10, active compounds read low 0.99 | locus YIL066C, strain RNR3, active compounds read low 1.01 | locus YIL073C, strain SPO22, active compounds read low 1.02 | locus YIL125W, strain kgd1, active compounds read low 0.979 | locus YIR030C, strain dcg1, active compounds read low 0.991 | locus YJL092W, strain hpr5, active compounds read low 0.98 | locus YJL095W, strain BCK1 (second series), active compounds read low 0.983 | locus YJL095W, strain BCK1, active compounds read low 1.03 and 0.942 | locus YJL115W, strain asf1, active compounds read low 0.992 | locus YJL129C, strain trk1, active compounds read low 0.99 | locus YJL134W, strain LCB3, active compounds read low 1.01 | locus YJL154C, strain vps35, active compounds read low 0.985 | locus YJL164C, strain tpk1, active compounds read low 0.99 | locus YJL166W, strain qcr8, active compounds read low 0.995 | locus YJL168C, strain set2, active compounds read low 0.986 | locus YJL187C, strain SWE1 (second series), active compounds read low 1.02 | locus YJL187C, strain SWE1, active compounds read low 0.992 | locus YJR043C, strain POL32, active compounds read low 0.984 | locus YJR066W, strain TOR1, active compounds read low 0.903

From PubChem BioAssay AID1159580 (chemical genetic matrix, 2015)
